Experimental data: ChEMBL document CHEMBL4513216, “Probing the Open Global Health Chemical Diversity Library for Multistage-Active Starting Points for Next-Generation Antimalarials” (ACS Infect Dis, 2020)
In all, about 69,000 compounds went through this assay and about 8,600 (12%) showed an effect of 50% or more. The list comes from a sample in which strong results are over-represented; it also holds similar structures and randomly drawn compounds.

system: Plasmodium berghei; assay: Screen against P. berghei liver stage (PbLuc), transformed with Luciferase, at 10uM; assay type: functional, HepG2; details: tested at 10 uM

SMILES	INHIBITION
CCS(=O)(=O)N1CCCC2(COCCN(c3nncs3)C2)C1 (stereo not given)	28.2%
O=C1CC2(CCN(c3nncs3)C2)CN1c1cccc(F)c1 (stereo not given)	-6.3%
COCCN1CCCC(Cc2cnc(-c3c(C)nn(C)c3C)cn2)C1 (stereo not given)	-29.9%
Cc1ccc(C(=O)NC2CCN(Cc3cccc4c3OCCO4)CC2)s1	33.8%
CCC(C)N(Cc1cnc(NCC(=O)O)nc1)Cc1ccsc1 (stereo not given)	41.3%
Cc1cc(C(=O)NC2CCCOc3cc(Cl)ccc32)n(C)n1 (stereo not given)	43.6%
CNC(=O)CN1CCOCC2(CN(CCC(F)(F)F)CCO2)C1 (stereo not given)	43.9%
CCCn1nc(C(=O)NC2(c3ccc(Cl)cc3)CCCC2)ccc1=O	-51.3%
CCN1CC2(CC1=O)CN(C(=O)c1ccsc1)CCN(C(=O)N(C)C)C2 (stereo not given)	56.1%
Cc1cc2c(cc1Cl)C=CC1(CCN(C(=O)N3CCOCC3)CC1)O2	89.9%
NC(=O)C(Cc1ccccc1)NS(=O)(=O)Cc1ccccc1F (stereo not given)	50.5%
c1cnnc(N2CCCC2CNc2ncnc3ccsc23)c1 (stereo not given)	52.3%
C=C(C)CN1CCC(NC(=O)Nc2cc(C(N)=O)ccc2OC)CC1	32.5%
Cc1c[nH]c(CN(C)C(C(=O)O)c2c(F)cccc2OC(C)C)n1 (stereo not given)	58.2%
Cc1oc(C)c(C(=O)NCc2cccc(C(N)=O)c2)c1C	-39.7%
Cc1ccc(NC(=O)Nc2c(O)c3ccccc3oc2=O)cc1C	-43.7%
c1cncc(C[C@H]2[C@H](N3CCOCC3)CCN2Cc2nccs2)c1	8.85%
COc1ccc(OCCN(C)Cc2nc3c(cnn3C)c(=O)[nH]2)cc1	38.8%
Cc1nc(C(=O)NS(=O)(=O)c2cccc(C#N)c2)cs1	61.1%
Cc1cnc(CN2CCOC(CNc3cccnn3)C2)cn1 (stereo not given)	2.26%
O=C(NCCCn1cncn1)c1ccc(-c2ccco2)[nH]c1=O	56.3%
CNS(=O)(=O)CC(=O)N(C1CC1)C1Cc2ccccc2C1	32%
COc1cccc(CN(C)C(=O)NCc2c(C)cc(C)[nH]c2=O)c1	22.3%
CC(C)S(=O)(=O)CCN1CCc2c(ncn2C2CC2)C1	67.1%
CC(NC(=O)CCn1cccn1)c1cccs1 (stereo not given)	61.5%
O=C1CCNc2ncc(-c3cccc(Cl)c3)cc2CN1C1CC1	2.55%
CSCc1noc(CNC(=O)C2CCN(C(=O)C3CCC3)CC2)n1	16.7%

SMILES	INHIBITION
Cc1nccc([C@@H]2C[C@@H]3CCN(Cc4cccs4)C[C@H]3O2)n1	-32.6%
CC1COCCN1Cc1nc(-c2cccc(C(F)(F)F)c2)no1 (stereo not given)	9.54%
CCNC(=O)N1CCC(Cc2cccc(C(N)=O)c2)C1 (stereo not given)	10.7%
COC1CCN(c2ccc(F)cc2CN(C)C(C)C(N)=O)CC1 (stereo not given)	7.3%
Cc1ccc(NC2CCN(C(=O)c3cncnc3C)CC2)nn1	-17.22%
NC(=O)C1CN(C(=O)Nc2ccccc2OCC(F)(F)F)CCO1 (stereo not given)	31.2%
COCCC(=O)NCCc1nc(N(C)C)ncc1-c1ccncc1	2.5%
CNC(=O)CS(=O)(=O)Cc1coc(-c2cccc(F)c2)n1	-11.3%
N#Cc1ccc(NC(=O)C2CSCN2)cc1 (stereo not given)	39%
CN(Cc1cccc(CCN)c1)Cc1cccc2ncccc12	20.3%
COCC(=O)NCc1cc(=O)n2c(n1)CN(Cc1ccccc1)CCC2	25.8%
CN1CCCn2c(nc(CNC(=O)c3nccn3C)cc2=O)C1	13.7%
COCCNc1cc(-c2ccccc2S(N)(=O)=O)c2cc[nH]c2n1	23%
CC(C)c1cc(C(=O)N2C[C@@H]3CC[C@H]2CN(Cc2ccccn2)C3)no1	41.8%
CN1CCC(c2nnc(CN3CCOCC3)n2C)CC1	27.7%
O=C(c1ccoc1)N1CC[C@@H]2[C@H]1CCC(=O)N2c1ccccc1	43.2%
Cc1cc(CN(C)C(=O)NC2CCN(C3CC3)CC2)no1	3.75%
Cn1cnc(S(=O)(=O)NCC(O)c2ccc3c(c2)CCO3)c1 (stereo not given)	25.3%
Cc1cc(F)ccc1N1CCCC(NC2CCOCC2)C1=O (stereo not given)	21.3%
O=C(NCC1CCC2(CCNCC2)CO1)c1ccno1 (stereo not given)	5.36%
COc1cccc(CCC2CCCN(C(=O)c3n[nH]c4c3CCC4)C2)c1 (stereo not given)	81.8%
CC(=O)N1CCC(N2CC(Cc3nccc4ccn(C)c34)C2)CC1	28%
CCc1cc(CN(C)Cc2nc(-c3sccc3C)oc2C)on1	1.37%
O=C(NC1CC1)[C@H]1C[C@@H]2CCN(CCc3ccccc3)C[C@H]2O1	44.4%
C[C@H]1C[C@H]2CN(S(=O)(=O)c3ccc(F)cc3)CC[C@@H]2O1	-1.12%
CCOCC(=O)N1CCCn2c(CN3CCCCC3)nnc2C1	-1.15%
CC(=O)NCc1noc2c1CN(Cc1cccs1)CC2	6.83%

SMILES	INHIBITION
Cc1c(C(=O)NC2CCCOc3cc(Cl)ccc32)cnn1C (stereo not given)	-25.8%
CC(O)C1CCN(Cc2cnc3c(-c4ccccc4)cnn3c2)CC1 (stereo not given)	63.6%
CC(Cn1ccnc1)NCc1csc2c1CCCC2 (stereo not given)	31.4%
CN1CCCC(NC(=O)c2ccc(C(=O)c3cc[nH]c3)cc2)C1 (stereo not given)	44.2%
CCc1cnc(CNc2cccc3c2CCN(S(=O)(=O)CC)C3)o1	39.6%
N#CCCN(CCC#N)C(=O)c1ccc(OCC2CC2)cc1	-77.9%
COc1cccc(OCC(=O)N2CCC3(CC2)[C@H](O)C[C@@H]3OC)c1	-14.1%
c1cnc(N2CCC3(CCN(CC4CCOC4)CC3)CC2)nc1 (stereo not given)	15.6%
CC(=O)N1CCCC(Cc2cncc(Br)c2)C1 (stereo not given)	44.1%
Cc1noc(C)c1C(C)C(=O)N1CCCN(Cc2cscn2)CC1 (stereo not given)	21.08%
Cc1ccc(-c2cc(C(=O)NC(C)C(=O)N3CCCCC3)on2)cc1 (stereo not given)	-40.3%
CCc1nc(CN2CCCN(C(=O)c3ccnc(C)n3)CC2)cs1	25.5%
Cc1cc(C)n(CC2CCCCN2CCC(=O)Nc2cc(C)on2)n1 (stereo not given)	12.7%
Cc1nc(-c2ccccc2C(=O)O)cc(C2CCN(C(C)C)C2)n1 (stereo not given)	24.8%
COCCN(Cc1ccccn1)C(=O)Nc1cccnc1-n1cccn1	9.4%
CC(C)Cn1nccc1NC(=O)CN1CCOC(Cn2cccn2)C1 (stereo not given)	23.4%
O=S(=O)(c1ccccc1)N1C2CCC(O)(CC2)C1CN1CCOCC1 (stereo not given)	23.7%
NC1CCN(C2CCN(c3ccc(-c4ccco4)cc3)CC2)CC1	65%
COc1ccc(NC(=O)N2CCC(c3nnc[nH]3)CC2)cc1C	37.6%
O=C(Cc1ccsc1)N1CCCC(c2cc(C(F)F)n3ncnc3n2)C1 (stereo not given)	28%
Cn1ncc2c(N3CCCC4(CCNC4)C3)nc(C(C)(C)C)nc21 (stereo not given)	63.8%
CCOc1ncccc1CNC(=O)Nc1ccccc1	31.3%
O=C(CCn1ccccc1=O)Nc1ccc(C(=O)O)cc1	12.7%
Cc1nn(C)c(Cl)c1C1CCCN1Cc1cn2ccsc2n1 (stereo not given)	24.8%
Cc1nc(C2CCCN2C(=O)c2ccc(F)cc2)ncc1C(N)=O (stereo not given)	55.6%
O=C1CCCN1CCCC(=O)N1CCCCC1c1ccc(F)cc1 (stereo not given)	74.9%
Cc1cc(C)n(CC2CCCN2CCc2ccccn2)n1 (stereo not given)	44.4%

SMILES	INHIBITION
O=C1CC[C@H]2[C@H](CCN2c2ncc(F)cn2)N1c1ccccc1	49.4%
c1ccc(C(CC2CN(Cc3c[nH]cn3)CCO2)c2ccccc2)cc1 (stereo not given)	72.1%
Cc1cc(COc2ccc(OC3CCCCNC3=O)cc2)on1 (stereo not given)	-26.1%
CCOc1cccc(C(C)NCc2ccc(OC)c(OC)c2OC)c1 (stereo not given)	38.5%
Cc1cc(C(=O)N2CCC(O)(Cn3c(C)cc4ccncc43)CC2)on1	9.05%
Fc1ccc(CN2CCC(c3noc(-c4cnccn4)n3)CC2)cc1F	18.3%
Cc1nc(C2CCCN(C(=O)c3cccc(S(C)(=O)=O)c3)C2)no1 (stereo not given)	51.3%
c1ncn(Cc2cnc3n2CCN(Cc2ccsc2)CC3)n1	37%
CC(C)COC(C)C(=O)NCCNS(C)(=O)=O (stereo not given)	2.29%
O=C(N1CCCO1)[C@]12COC[C@H]1CN(Cc1nccs1)C2	7.24%
COCCCN1CCCN(C(C)C(=O)Nc2cccc(I)c2)CC1 (stereo not given)	85.1%
CCc1nc(CN2CCCC(Cn3nc(C)nc3C)C2)no1 (stereo not given)	33.3%
CN(C(=O)c1ccccn1)c1nnc(C2CCOC2)s1 (stereo not given)	-13.745%
O=C(NCCOc1ccccc1)Nc1cc(C(F)(F)F)c[nH]c1=O	9.895%
COc1ccc(S(=O)(=O)NCC(O)c2sccc2C)cc1Cl (stereo not given)	51.7%
CCNc1cc2c(nn1)CCN(C(=O)c1ccc(-n3cccn3)nc1)C2	-5.26%
Cc1nc(CN2CC[C@@H]3[C@@H](CCC(=O)N3CCc3c[nH]cn3)C2)co1	44.8%
Cn1ncc2c(NCC3CCS(=O)(=O)C3)nc(-c3ccncc3)nc21 (stereo not given)	15.1%
COCCCS(=O)(=O)N1CCN(c2cccc(O)c2)CC1	14.6%
CC(=O)N1CCN(CCNc2ncc(Br)cc2C)CC1	54.4%
O=c1cc(CN2CCCC2)nc2n1CCCN(Cc1ccco1)C2	0.804%
Cn1nccc1NC(=O)c1cccc(CN2C[C@H]3CC[C@@H](C2)N3)c1	6.09%
O=C(CCc1ccccc1F)NS(=O)(=O)c1ccc2c(c1)OCCCO2	16%
COCc1nc(N2CCC(CCO)CC2)c2cnn(C)c2n1	14.3%
